17 compounds from PubChem BioAssay (Tox21) can be followed below.

Calls of active or inactive are those of the source. A call without a number means that no potency is given here. The call rests on the fitted dose curve; in most records, active means well fitted activation curve with a large enough effect in the repeat runs; inconclusive means weak or mixed curves; inactive means flat fitted curve, though single readings scatter.

KiSS-1 receptor (Homo sapiens), sequence (Q969F8 whole entry, looked up): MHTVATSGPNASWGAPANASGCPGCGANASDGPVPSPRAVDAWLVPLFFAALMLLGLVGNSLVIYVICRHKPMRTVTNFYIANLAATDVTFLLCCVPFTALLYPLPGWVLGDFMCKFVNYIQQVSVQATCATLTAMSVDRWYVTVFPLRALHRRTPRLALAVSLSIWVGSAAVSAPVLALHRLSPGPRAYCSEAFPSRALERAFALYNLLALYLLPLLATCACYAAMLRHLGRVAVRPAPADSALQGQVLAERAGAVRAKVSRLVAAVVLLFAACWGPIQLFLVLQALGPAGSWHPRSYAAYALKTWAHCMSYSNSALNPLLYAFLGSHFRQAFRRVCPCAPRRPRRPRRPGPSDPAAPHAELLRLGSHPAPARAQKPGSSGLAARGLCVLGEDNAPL

This experiment deals with KiSS-1 receptor (Homo sapiens) (UniProt Q969F8). Description: Human kisspeptin (KISS1R) small molecule agonists, calcium flux assay in KISS1R-HEK293 cells (AID 1920064). The settings on record: KISS1R-HEK293, calcium flux fluorescence, agonist; series mostly up to 76.8 µM. The method, boiled down:
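Triplicate 15-concentration series were applied to dye-loaded human KISS1R HEK293 cells, and agonist-evoked calcium fluorescence was captured for 3 min.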
In general terms: A change in cytosolic calcium serves as a functional read-out for many receptors and channels.
With `c1ccc2c(c1)Cc1ccccc1-2`, the Potency result is “inactive”.

For `CCCOC(=O)NCCCN(C)C`, the Potency result was “inactive”.

Turning to `CCCCOC(=O)CC(CC(=O)OCCCC)(OC(C)=O)C(=O)OCCCC`, the Potency entry is “inactive”.

With `C=CC[N+](C)(C)CC=C`, the Potency entry was “inactive”.

`CC(O)COCC(C)O` (configuration not stated): the Potency entry was “inactive”.

For the compound `CCCCC/C=C\C/C=C\CCCCCCCC(=O)OC`, the Potency entry is “inactive”.

Consider `Nc1ncnc2nc[nH]c12`, for which the Potency result is “inactive”.

As to `Cc1ccc(N)c(S(=O)(=O)O)c1`, the Potency result was “inactive”.

As for `NCCOCCO`, the Potency entry is “inactive”.

As for `CC(=O)Oc1ccc(C)cc1`, the Potency result is “inactive”.

Turning to `O=S1(=O)CCCO1`, the Potency result was “inactive”.

As for `C=C(C)C(=O)OCC(CC)(COC(=O)C(=C)C)COC(=O)C(=C)C`, the Potency entry was “inactive”.

Consider `O=[N+]([O-])c1cccc(Cl)c1`, for which the Potency result is “inactive”.

Take `CCOCC(=O)O`: the Potency entry was “inactive”.

For the compound `C=CCc1ccc(OC)c(OC)c1`, the Potency result was “inactive”.

With `Clc1ccccn1`, the Potency entry is “inactive”.

Take `Cc1cccc([N+](=O)[O-])c1C`: the Potency result is “inactive”.
